Data taken from PubChem BioAssay AID1020 (Sanford-Burnham Center for Chemical Genomics, 2008).
Out of some 200,000 compounds screened, about 240 (0.12%) were called active. Rule as the data show it: active = inhibition above about 50%; inactive = the rest. Shown is part of a subset that was picked to be rich in actives.

These compounds were tested on glucose-6-phosphate dehydrogenase [Leuconostoc mesenteroides] (assay: bacterial G6PDH enzyme inhibition, coupled readout – biochemical, Leuconostoc mesenteroides enzyme, counter-screen for G6PDH-coupled screening assays (AID 1020)). Conditions: Purified L. mesenteroides G6PDH, diaphorase/resazurin coupled fluorescence, 45 min; at 5 µM; hits give high values.

SMILES	inhibition
Clc1ccc2nc(CSc3ccccc3)cn2c1	5% (inactive)
CCOC(=O)c1cnc2[nH]c3ccccc3n2c1=O	5% (inactive)
Cc1ccc(SCCC(=O)Nc2cc(C)on2)cc1	6.5% (inactive)
C=CCn1c(CCNC(=O)c2cccs2)n[nH]c1=S	10.1% (inactive)
Cc1nc(N)c(Br)c(C)c1Br	4% (inactive)
O=C(N/N=C/c1sc(N2CCCCC2)nc1-c1cccs1)c1cccnc1	0.4% (inactive)
O=[N+]([O-])c1cc(S(=O)(=O)CCCN2CCOCC2)ccc1F	10.3% (inactive)
CC(O)c1cccc(NC(=O)Cc2cccc3ccccc23)c1 (stereo not given)	0.6% (inactive)
CC(=O)Nc1ccc(S(=O)(=O)N(CCc2ccccc2)CC(=O)N/N=C/c2ccc(C(=O)O)cc2)cc1	6.2% (inactive)
CC(C)CNC(=S)NC(=O)c1ccc(Cl)cc1	4.7% (inactive)
C/C(Cc1ccccc1)=N\NC(=O)CNC(=O)c1cccc(Br)c1	8.4% (inactive)
Cc1[nH]c2ccccc2c1-c1ccc(Cl)nn1	6.2% (inactive)
O=C(N/N=C/c1ccccn1)C12CC3CC(CC(C3)C1)C2	1.5% (inactive)
O=C(/C=C/c1ccc(Cl)cc1)Nc1ccc(Br)cn1	7.2% (inactive)
CCOC(=O)c1c(C)[nH]c(=S)c(C#N)c1-c1ccccc1	-20.7% (inactive)
O=c1c([N+](=O)[O-])cccn1Cc1ccc(F)cc1Cl	8% (inactive)
Cc1cccc(-c2nc3ccccc3c(=O)n2NC(=O)Cc2ccc(Cl)cc2)c1	12.9% (inactive)
O=C(COc1cc(Cl)c(Cl)cc1Cl)NCCc1ccccn1	12.4% (inactive)
O=C(/C=C/c1ccc(Cl)c([N+](=O)[O-])c1)c1cccnc1	0.4% (inactive)
COC(=O)c1ccc(NC(=S)NN2CCOCC2)cc1	-2.2% (inactive)
O=C1c2cccc3c([N+](=O)[O-])ccc(c23)C(=O)N1CC1CCCO1 (stereo not given)	0.7% (inactive)
Cc1cc(C)cc(C(=O)N2CCN=C2SCc2ccc([N+](=O)[O-])cc2)c1	-0.2% (inactive)
C/C(=N\NC(=O)CNC(=O)C(c1ccccc1)c1ccccc1)c1ccc(C)cc1	11.2% (inactive)
CCOC(=O)c1oc2c(CN3CCN(C)CC3)c(O)ccc2c(=O)c1-c1ccc(Br)cc1	-12.6% (inactive)

SMILES	inhibition
CCOC(=O)CNC(=O)/C=C/c1c(Cl)cccc1Cl	1.5% (inactive)
CCOC(=O)c1c(C)[nH]c(C2=NNC(=NC(C)COC)SC2)c1C (stereo not given)	-0.8% (inactive)
Cc1csc(Nc2ccc(Cl)cc2)[n+]1-c1ccc(Cl)cc1	-4% (inactive)
COc1ccc(N2CCN(C(=O)c3ccc4c(Cl)c5c(nc4c3)CCCC5)CC2)cc1	17.9% (inactive)
O=C(COC(=O)c1cnccn1)Nc1cccc2ccccc12	4.3% (inactive)
CCOC(=O)N1CCN(C(c2cccnc2)c2ccc3cccnc3c2O)CC1 (stereo not given)	23.8% (inactive)
O=C(O)/C=C/c1cn(Cc2ccccc2)nc1-c1cccs1	2% (inactive)
O=C(Nn1cnnc1)c1ccc([N+](=O)[O-])cc1	6% (inactive)
Cn1c(N)c(C(=O)COC(=O)c2ccccc2NCc2ccco2)c(=O)n(C)c1=O	0.8% (inactive)
COc1ccccc1CNC(=O)C1Cc2ccccc2C(=O)O1 (stereo not given)	14.2% (inactive)
CSc1ncccc1C(=O)N1CCCC(CCC(=O)NCc2ccccc2F)C1 (stereo not given)	8.1% (inactive)
CCC(=O)Nc1sc(C(=O)Nc2ccccc2)c(C)c1C(=O)OC	7.8% (inactive)
CC(C)(C)CC(=O)Nc1nnc(SCC(=O)NCc2cccs2)s1	10.3% (inactive)
CCc1nc(C)cn1S(=O)(=O)c1cc([N+](=O)[O-])ccc1Cl	6.7% (inactive)
O=[N+]([O-])c1ccc(NCCCO)c(C(F)(F)F)c1	1.5% (inactive)
CCOc1ccccc1NC(=O)C1CCCN(C(=O)Nc2ccccc2)C1 (stereo not given)	4.5% (inactive)
COc1cc(NC(=O)c2cccnc2SC)cc(OC)c1	5.3% (inactive)
O=C(NC(=S)NC1CCSC1=O)c1ccccc1F (stereo not given)	13.8% (inactive)
C/C(=N\OC(=O)c1ccccc1)c1c(C)nc2cc(C)ccn12	1.1% (inactive)
CN(C(=O)CSc1nncc2ccccc12)C1CCCCC1	-2.2% (inactive)
Cc1cccc(OCCC(=O)Nc2cc(S(=O)(=O)N3CCCCC3)ccc2N2CCOCC2)c1	5.4% (inactive)
Cc1cccc(-n2c(SCC(N)=O)nc3c(c2=O)C2(CCCCC2)Cc2ccccc2-3)c1	7.9% (inactive)
COc1ccc(/C=C2/C(=O)OCc3cc(OC)c(OC)cc32)c(OC)c1	-2.8% (inactive)
O=C(COC(=O)CSc1nnc(-c2ccc(Cl)cc2)o1)Nc1cc(Cl)cc(Cl)c1	-35.2% (inactive)

SMILES	inhibition
CC(=O)Oc1cc2c(C(=O)NCCN3CCOCC3)c(C)oc2c2ccccc12	51% (active)
Nc1ncnc(Nc2cccc(Cl)c2Cl)n1	15% (inactive)
Cc1cc(/C=N/NC(=O)c2cccnc2)c(C)n1CC(C)C	2.9% (inactive)
O=C1NC(c2ccccc2)CCC1(Cl)Cl (stereo not given)	-1% (inactive)
CC(C)(C)NC(=O)CN(C(=O)c1csnn1)c1ccccc1-c1ccccc1	9.8% (inactive)
Cc1ccc2cc(C)c(N3CCC(C)CC3)nc2c1	12.3% (inactive)
COc1cccc(NC(=O)c2ccc3c(SCC(=O)O)c4c(nc3c2)CCCC4)c1	6% (inactive)
Oc1c(C(c2ccccn2)N2CCOCC2)ccc2cccnc12 (stereo not given)	50.6% (active)
OCCC1CN(Cc2cccn2-c2nccs2)CCN1CCc1ccccc1 (stereo not given)	12.9% (inactive)
O=C(COc1ccc(NC(=O)c2ccccc2[N+](=O)[O-])cc1)c1ccc(F)cc1	8.6% (inactive)
Cc1cccc(NC(=S)NCCN(C2CCCCC2)C2CCCC2)c1	3.8% (inactive)
CC(=O)Oc1c(C(=O)c2nnc(C)o2)c(=O)n(Cc2ccccc2)c2ccccc12	2.5% (inactive)
O=C(NCCN1CCOCC1)c1cc(Sc2cccc(Cl)c2)nc2ccccc12	-13.7% (inactive)
O=C(N/N=C/c1ccco1)c1ccc(C(=O)N/N=C/c2ccco2)o1	2.5% (inactive)
O=C(CN1C(=O)c2cccc3cccc(c23)C1=O)N1CCCCC1	-0.3% (inactive)
O=C(/C=C/c1ccccc1[N+](=O)[O-])OC1CCCCC1=O (stereo not given)	3% (inactive)
NS(=O)(=O)c1ccc(NC(=O)COC(=O)C2(c3ccc(F)cc3)CCCC2)cc1	16.5% (inactive)
O=c1[nH]c2ccccc2n2c(-c3ccccc3)nnc12	50% (active)
CCNC(=S)N(CCc1c(C)[nH]c2ccc(C)cc12)Cc1ccco1	13.2% (inactive)
C=CCN(CC=C)S(=O)(=O)c1ccc(C(=O)Nc2nc3c(s2)CCc2ccccc2-3)cc1	8.4% (inactive)
CSc1c(SCc2ccccc2)cnn(Cc2ccccc2)c1=O	5.1% (inactive)
COc1cccc(CC(=O)N2CCCC(CCC(=O)N3CCN(c4ccccn4)CC3)C2)c1 (stereo not given)	2.5% (inactive)
COc1cc(C(=O)NCc2ccc(-n3cccc3)cc2)cc(OC)c1OC	12.2% (inactive)
CCO[C@H]1OC(C(=O)Nc2ccccc2)=C[C@@H](C2CC2)[C@@H]1CCCO	10.9% (inactive)

SMILES	inhibition
CC(=O)N1c2ccccc2N(Cc2ccc([N+](=O)[O-])cc2)C(=O)C1(C)C	4.5% (inactive)
CCc1n[nH]c(=S)n1/N=C/c1c[nH]c2ccc(Br)cc12	-2.8% (inactive)
CCOc1cc(C(=O)OCC(=O)Nc2cccc(C)c2)ccc1OCC(=O)N1CCOCC1	-19.1% (inactive)
COc1ccc(Cn2c(-c3ccc(Cl)cc3)c[n+]3ccccc23)cc1	-9.3% (inactive)
CCOc1cc(NS(=O)(=O)c2ccc(OC)cc2)c(OCC)cc1NC(C)=O	6.7% (inactive)
OC(COCc1ccco1)CN1CCN(c2ccccc2)CC1 (stereo not given)	12.4% (inactive)
CCOC(=O)Cc1cc(=O)[nH]c(=O)[nH]1	4.9% (inactive)
ClC1(Cl)CC1CSc1ncn[nH]1 (stereo not given)	10.4% (inactive)
O=C(N/N=C/c1ccc(OCc2ccccc2)cc1)c1ccc(O)cc1	4.1% (inactive)
COC(=O)Cc1ccc(NC(=S)NCc2ccccc2)cc1	12.1% (inactive)
NC1=NN(c2cccc(C(=O)O)c2)C(=O)C1	19.2% (inactive)
Cc1ccc(S(=O)(=O)N(CC(=O)Nc2cccc([N+](=O)[O-])c2)Cc2ccc(Cl)cc2)cc1	-21.7% (inactive)
O=C(c1snnc1-c1ccccc1)N1CCOCC1	-2.4% (inactive)
Cc1cc(NS(=O)(=O)c2ccc(NC(=S)NC(=O)c3ccc(F)cc3Cl)cc2)no1	7.4% (inactive)
CC(Cc1cccs1)NC(=O)c1cccc(Cl)c1 (stereo not given)	7% (inactive)
Cc1ccc(C(=O)NC(=S)NCc2cccnc2)cc1	-1.6% (inactive)
Cc1nc2scc(-c3cccs3)c2c(=O)n1N	0% (inactive)
Cc1ccc(-c2cc(N)on2)cc1	4.2% (inactive)
C=CCn1c(CCNC(=O)c2ccccc2F)nnc1SCC(=O)Nc1ccc(OC)cc1	0.9% (inactive)
O=C1Nc2ccc([N+](=O)[O-])cc2C1=Nc1cccc(CO)c1	46.7% (inactive)
CCN(CCCNC(=O)CSc1cc(=O)n(C)c2cc(Cl)ccc12)Cc1ccccc1	-6.2% (inactive)
Cc1ccccc1NC(=S)NNC(=O)c1cccc(Br)c1	1.2% (inactive)
CC(/C=C/c1ccccc1)=N\NC(=O)C1CC1(C)c1ccccc1 (stereo not given)	5.3% (inactive)
